SW480 rerep = A quantitative high throughput screen for small molecules that induce DNA re-replication in SW480 colon adenocarcinoma cells | SW480 DNA re-replication, Hoechst DNA content imaging, 48 h | Potency, µM (series often up to 46.1 µM), inactives show at the highest dose re-replication activation, hits mostly activators | 340,000 tested, 1.8% active | AID 624297, 2012; also: % of control where 0% means no effect; nearly all actives have a fitted effect of over 55% in size
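250 cells/well; 23 nL cpd via pin tool; 48 hr, 37 C, 5% CO2; Hoechst 40 min; imager read of total nuclear intensity, ex 405/em 500-530 nm.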
KB-V1 cytotox = qHTS assay for MDR1-selective chemotherapeutics: Primary screen using the drug-selected MDR subline cells KB-V1; KB-V1 MDR cells viability, CellTiter-Glo, 72 h; Potency, µM (titrated, usually from 46.1 µM), most hits filed as cytotoxic; 400,000 tested, 3.4% active; also: % is scaled to controls: 0 for no effect and ±100 for the full control effect; nearly all actives have a fitted effect of over 60% in size
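Readout: CellTiter-Glo luminescence, 10 min after addition. Cells: KB-V1 MDR subline, 72 h at 37 degrees C with compound. Analysis: corrected, normalized data fitted to concentration-effect curves.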
MCF10A rerep = A quantitative high throughput screen for small molecules that induce DNA re-replication in MCF 10a normal breast cells; Potency, µM (series often up to 46.1 µM), without a hit: top-dose activity, positive = re-replication, hits mostly activators; MCF 10A DNA re-replication, Hoechst nuclear intensity, 48 h; AID 624296, 2012; 350,000 tested, 2.9% active; also: % of control where 0% means no effect; nearly all actives have a fitted effect of over 50% in size
KB-3-1 tox = qHTS assay for MDR1-selective chemotherapeutics: Primary screen using the parental adenocarcinoma cell KB-3-1 | KB-3-1 viability, CellTiter-Glo ATP luminescence, 72 h | Potency, µM (highest dose often 46.1 µM), actives largely listed as cytotoxic | 400,000 tested, 1.4% active | AID 1347075, 2019; also: % is scaled to controls: 0 for no effect and ±100 for the full control effect; nearly all actives have a fitted effect of over 60% in size
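Here the drug-naive KB-3-1 line serves as comparator for MDR sub-line selectivity; cells received compound titrations, 72 h at 37 °C, then CellTiter-Glo readout.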
12-LOX inh = Primary qHTS assay for inhibitors of human arachidonate 12S-lipoxygenase (ALOX12): Round 2; purified 12hLO, xylenol orange hydroperoxide absorbance; 580,000 tested, 1.1% active; Polyunsaturated fatty acid lipoxygenase ALOX12 (Homo sapiens), P18054; Potency, µM (series often up to 108 µM), for inactives: at the highest dose activity change, negative = inhibition, hits mostly inhibitors; also: % is scaled to controls: 0 for no effect and ±100 for the full control effect
Target sequence (P18054 whole entry, looked up): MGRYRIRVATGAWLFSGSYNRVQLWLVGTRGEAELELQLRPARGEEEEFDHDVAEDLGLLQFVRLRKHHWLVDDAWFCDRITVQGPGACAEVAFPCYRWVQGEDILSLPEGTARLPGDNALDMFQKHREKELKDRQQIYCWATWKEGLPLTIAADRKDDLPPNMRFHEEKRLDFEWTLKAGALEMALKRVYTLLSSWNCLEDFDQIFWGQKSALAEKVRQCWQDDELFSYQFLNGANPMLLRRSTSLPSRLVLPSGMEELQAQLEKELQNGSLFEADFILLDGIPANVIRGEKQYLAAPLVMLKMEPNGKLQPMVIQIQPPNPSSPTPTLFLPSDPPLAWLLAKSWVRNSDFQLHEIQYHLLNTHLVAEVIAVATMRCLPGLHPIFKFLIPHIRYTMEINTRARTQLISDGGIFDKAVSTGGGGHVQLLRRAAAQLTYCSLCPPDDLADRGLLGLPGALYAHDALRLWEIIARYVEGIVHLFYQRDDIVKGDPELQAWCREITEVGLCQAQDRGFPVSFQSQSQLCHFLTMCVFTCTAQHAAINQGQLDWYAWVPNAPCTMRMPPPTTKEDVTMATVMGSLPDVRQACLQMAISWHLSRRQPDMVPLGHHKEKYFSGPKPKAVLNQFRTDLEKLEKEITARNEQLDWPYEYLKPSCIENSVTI
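Purified human 12hLO at 150 nM in 25 mM Hepes, 0.01% Triton X-100, pH 7.0, preincubated 15 min at room temperature with compound. Reaction started with 40 uM arachidonic acid, 30 min at room temperature. Hydroperoxide measured by Fe-xylenol orange, 573/405 nm absorbance ratio.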
PINK1 modulator = A Quantitative High throughput Screen to Identify Chemical Modulators of PINK1 Expression. PINK1 immunofluorescence, high-content cytometry, 24 h. Potency, µM (top dose mostly 76.6 µM), for the others: top-dose activation (PINK1 increase), hits mostly activators. 410,000 tested, 0.2% active. AID 624263, 2012; active = well fitted activation curve with a large enough effect; inconclusive = small, poorly fitted or top-dose-only effect; cell line not stated here; also: % of control where 0% means no effect; nearly all actives have a fitted effect of over 65% in size
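Measures PINK1 amount and localization on or inside mitochondria by immunofluorescence. Stable cells get compounds at 5 concentrations for 24 hours before fixation and staining; CCCP controls included.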
An asterisk follows results filed as active; i = inactive; ? = inconclusive; . = no result given; ! = not confirmed by another sample; [ ] = remark or other dose. Rows were chosen to be rich in hits. Some 5.8% of all compounds tested hit in one or more screens of this group. Unless noted, calls follow the shape of the dose curve; as a rule, active = well fitted curve in the direction sought with a large enough effect; inconclusive = small, poorly fitted or top-dose-only effect, or another doubt; inactive = no such curve, though single readings can be large; an effect the other way counts as inactive or inconclusive. Potency is read from the fitted curve at half-maximal effect.

SMILES | SW480 rerep | KB-V1 cytotox | MCF10A rerep | KB-3-1 tox | 12-LOX inh | PINK1 modulator
CCCS(=O)(=O)NC[C@H]1C[C@@H]2CCN1C[C@@H]2CC | . | . | . | . | 56%[176 µM] | .
COc1ccc(-c2cc([C@H]3CN4CC[C@H]3C[C@@H]4CNC(=O)NC(C)C)nc(C)n2)cc1OC | . | . | . | . | 32µM* | .
COC(=O)c1cn(S(=O)(=O)c2ccccc2)c2ccccc12 | ? | i | 26µM* | i | 0% | 10%
CCOc1ccc(N2C(=O)/C(=C\c3cccs3)C(=O)NC2=S)cc1 | -72% | i | ? | i | ? | 0%
Cc1ccccc1-n1c(/C=C/c2ccccn2)nc2ccccc2c1=O | 27% | ? | 18µM* | i | 26% | 1%
CCC(C)C(=O)N[C@@H](c1ccccc1)[C@@H](O)C(=O)O[C@H]1C[C@@]2(O)[C@@H](OC(=O)c3ccccc3)C3[C@](C)(C(=O)[C@H](OC(C)=O)C(=C1C)C2(C)C)[C@@H](O)C[C@H]1OC[C@@]31OC(C)=O (some centres not stated) | 1.6µM* | i | 73% | 0.0065µM* | 6% | 9%
O=C1NC(=S)NC(=O)C1=Cc1ccc(Br)s1 | 1% | i | 6% | i | 16µM* | -1%
O=C(O)CCCc1ccc(N(CCCl)CCCl)cc1 | ? | i | ? | i | ? | 0%
CC1OC(OC2C(O)CC(OC3C(O)CC(OC4CCC5(C)C(CCC6C5CCC5(C)C(C7=CC(=O)OC7)C(O)CC65O)C4)OC3C)OC2C)CC(O)C1O (configuration not stated) | 1.8µM* | ? | ? | 0.18µM* | 3% | -2%
CCc1ccc(CNCCc2c[nH]c3ccccc23)cc1 | 1% | i | ? | i | 0.89µM*! | ?
CC(=O)Nc1ccc(-c2ccc(=O)n3c2[C@@H]2C[C@@H](CN(C(=O)C(C)(C)C)C2)C3)cc1 | . | . | . | . | 26%[176 µM] | .
CCCC1CCC(NC(C)C)CC1 (configuration not stated) | . | . | . | . | 26% | .
C/C(=N\NC(N)=S)C12CC3CC(CC(C3)C1)C2 | 26µM* | i | 7.3µM* | i | ? | .
CCCCc1cn(C[C@H]2C[C@@H]3CCN2C[C@@H]3C(=O)NCc2ccc(F)cc2)nn1 | . | . | . | . | 3%[176 µM] | .
COCCCNC(=O)c1c(NC(=O)c2ccccc2Cl)n(Cc2ccccc2)c2nc3ccccc3nc12 | 10µM* | 2.6µM* | ? | i | -4% | 6%
N[C@H](CCP(=O)(O)O)C(=O)O | . | . | . | . | 3.5µM*! | .
CCc1ccc(N2NC(=O)/C(=C/C=C/c3ccco3)C2=O)cc1 | 17% | i | 21µM* | i | 28µM* | -1%
CC/C=C/CC(=O)N[C@@H](c1ccccc1)[C@@H](O)C(=O)O[C@H]1C[C@@]2(O)[C@@H](OC(=O)c3ccccc3)C3[C@](C)(C(=O)[C@H](OC(C)=O)C(=C1C)C2(C)C)[C@@H](O)C[C@H]1OC[C@@]31OC(C)=O (some centres not stated) | ? | ? | ? | 0.58µM* | -2% | 4%
O=C(CCN1CC2CCC(CC2)C1)c1cccs1 | ? | i | 10µM* | i | -11% | -5%
Cc1cc(C)c(N=Cc2c(O)[nH]c(=O)[nH]c2=O)c(C)c1 | -1% | 5.2µM* | -1% | 6.5µM* | 2% | -1%
CCOC(=O)[C@]12Cc3cc(OC)ccc3[C@H]1N(C(C)C)C(=O)c1cc(OC)ccc12 | . | 6.5µM* | . | 10µM* | ? | -1%
NCCc1ccc(OCc2ccccc2)c(OCc2ccccc2)c1 | ? | 23µM* | ? | ? | ? | -4%
